In PubChem BioAssay (NCATS):
Values joined by “and” are separate entries in the source; they are usually repeats but may differ in a detail not shown here. Equal entries are not always repeated. Results filed as inconclusive are left out. Where a structure was tested more than once in an assay, its records may differ in their call. A number with no mark means an inactive call. Active and inactive are the calls of the source. Calls come from the whole dose curve; as a rule, active = well fitted inhibition curve with a large enough effect; inconclusive = small, poorly fitted or top-dose-only effect; inactive = flat fitted curve, though single readings scatter.

How the values were obtained:
HEK293 = experiment: Cytotoxic Profiling of Annotated Libraries Using Quantitative High-Throughput Screening (AID 1296008); details: Five cell lines viability, CellTiter-Glo ATP luminescence, 48-72 h; max response: hits give low values; note: potency is the fitted concentration of half-maximal effect; for max response: % is set by controls: 0 for no effect and ±100 for the full control effect
Outline: (§1)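 Compounds were pin-transferred onto cells and incubated 48 or 72 hr at 37 degree Celsius, 95% humidity. CellTiter-Glo was added, plates sat 10 min at room temperature, then ATP-coupled luminescence was imaged as the viability read-out.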

HaCat [1] = experiment: as above; details: Five cell lines viability, CellTiter-Glo ATP luminescence, 48-72 h; max response: hits give low values
Outline: as §1

KB-3-1 = experiment: as above; details: Five cell lines viability, CellTiter-Glo ATP luminescence, 48-72 h; max response: hits give low values
Outline: as §1

CRL-7250 = normal cell line; experiment: as above; details: Five cell lines viability, CellTiter-Glo ATP luminescence, 48-72 h; max response: hits give low values
Outline: as §1

NIH3T3 = experiment: as above; details: Five cell lines viability, CellTiter-Glo ATP luminescence, 48-72 h; max response: hits give low values
Outline: as §1

HACAT [2] = experiment: qHTS assay to identify novel small-molecules to repurpose for Merkel cell carcinoma treatment (AID 1296009); details: MCC and control cell lines, CellTiter-Glo viability, 72 h; at 44.8 µM (top of the series) unless noted
Outline: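 qHTS format: cells treated with library compounds in DMSO across 8 (NPC) or 11 (MIPE) concentrations. Readout after 72 hr at 37 degree celsius was CellTiter-Glo luminescence.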

TAB109 = experiment: qHTS profiling for inhibitors of Plasmodium falciparum proliferation (AID 504749);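 note: 0% = DMSO vehicle and full inhibition = artemisinin control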; details: P. falciparum in erythrocytes, SYBR Green DNA, 72 h; series mostly up to 28.7 µM
Outline: (§2)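 Parasite proliferation within erythrocytes, 72 h exposure. Endpoint: SYBR Green I fluorescence after overnight lysis at room temperature. Controls: 0.29 uM artemisinin, DMSO.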

TAB113 = experiment: as above; details: P. falciparum in erythrocytes, SYBR Green DNA, 72 h; series mostly up to 28.7 µM
Outline: as §2

TAB165 = experiment: as above; details: P. falciparum in erythrocytes, SYBR Green DNA, 72 h; series mostly up to 28.7 µM
Outline: as §2

W2 = experiment: as above; details: P. falciparum in erythrocytes, SYBR Green DNA, 72 h; series mostly up to 28.7 µM
Outline: as §2
Note: nearly all actives have a fitted effect of over 60% in size.

Q: How did the max response (HEK293) turn out when Cc1noc(-c2ccc(CSCCC(=O)O)cc2)c1NC(=O)OC(C)c1ccccc1Cl (stereo not given) was run?
A: -6.98%

Q: What about the max response (HaCat [1]) of the same compound?
A: -23.2%

Q: And the outcome (KB-3-1)?
A: inactive

Q: Which results are given for Cn1cc(-c2ccc3ncc(Cc4ccc5ncccc5c4)n3n2)cn1?
A: max response (HEK293): 4.11%; Potency (HaCat [1]): 20.6 µM (active); max response (HaCat [1]): -43.1%; max response (KB-3-1): 8.56% and 1.39%

Q: Which results are given for C[C@]12CCC(=O)C=C1[C@@H]1CC1[C@H]1[C@H]3[C@@H]4C[C@H]4[C@@]4(CCC(=O)O4)[C@@]3(C)CC[C@H]12 (stereo not given in full)?
A: max response (CRL-7250): 3.77%; max response (HaCat [1]): -9.69%; outcome (NIH3T3): inactive

Q: Which results are given for C[C@H]1COc2c(N3CCN(C)CC3)c(F)cc3c(=O)c(C(=O)O)cn1c23?
A: max response (CRL-7250): -8.35%; max response (KB-3-1): 6.8%; outcome (NIH3T3): inactive

Q: Which results are given for NC(=O)Nc1sc(-c2ccc(F)cc2)cc1C(N)=O?
A: Potency (HEK293): 13.2 µM (active); Potency (HaCat [1]): 10.5 µM (active); Potency (KB-3-1): 9.35 µM (active)

Q: What does the source list for CCc1cc(C(C)=NOCc2ccc(C3CCCCC3)c(C(F)(F)F)c2)ccc1CN1CC(C(=O)O)C1?
A: max response (CRL-7250): 2.27%; outcome (HaCat [1]): inactive; outcome (KB-3-1): inactive; max response (NIH3T3): -5.84%; outcome (HACAT [2]): inactive

Q: For C#C[C@]1(O)CC[C@@H]2[C@@H]3CCc4cc(O)ccc4[C@H]3CC[C@@]21C, which max response (CRL-7250) is on record?
A: -14.3%

Q: What about the Potency (KB-3-1) of the same compound?
A: 20.9 µM (active)

Q: And the max response (NIH3T3)?
A: -5.15%

Q: For N#Cc1c(C2CCNCC2)cc(-c2c(O)cccc2OCC2CC2)nc1N, which Potency (HEK293) is on record?
A: 20.9 µM (active)

Q: What about the max response (HaCat [1]) of the same compound?
A: -15.5%

Q: And the max response (KB-3-1)?
A: -14.2%

Q: And the max response (NIH3T3)?
A: -27%

Q: Which results are given for COc1ccc2c(c1OC)C(=O)OC2[C@H]1c2c(cc3c(c2OC)OCO3)CCN1C (stereo not given in full)?
A: Potency (TAB109): inactive; Potency (TAB113): inactive; Potency (TAB165): inactive; Potency (W2): inactive; Potency (CRL-7250): 0.833 µM (active); Potency (HaCat [1]): 10.5 µM (active); Potency (KB-3-1): 0.118 µM (active); Potency (NIH3T3): 1.05 µM (active)

Q: Which max response (CRL-7250) does the source give for CN1CCc2c(c3ccccc3n2Cc2ccc(C(=O)NO)cc2)C1 here?
A: -28.2% and -9.31%

Q: And the Potency (KB-3-1)?
A: 26.4 µM (active)

Q: How did the Potency (HEK293) turn out when Cc1nc(NC(=O)N2CCC[C@@H]2C(N)=O)sc1-c1ccnc(C(C)(C)C(F)(F)F)c1 was run?
A: 14.8 µM (active)

Q: And the Potency (HaCat [1])?
A: 3.32 µM (active)

Q: And the Potency (KB-3-1)?
A: 8.33 µM (active)

Q: And the Potency (NIH3T3)?
A: 16.6 µM (active)

Q: What does the source list for O=C1NCCc2[nH]c(-c3ccncc3)cc21?
A: Potency (CRL-7250): 7.43 µM (active); Potency (NIH3T3): 23.5 µM (active)

Q: How did the Potency (HEK293) turn out when CC(=O)ON=C1C(c2c(O)[nH]c3cc(Br)ccc23)=Nc2ccccc21 was run?
A: 14.8 µM (active)

Q: And the max response (HaCat [1])?
A: -13.8%

Q: And the max response (KB-3-1)?
A: -15.3%

Q: For COc1ccc(S(=O)(=O)Nc2cc(-c3c(O)ccc4ccccc34)c(O)c3ccccc23)cc1, which max response (CRL-7250) is on record?
A: -21.5%

Q: And the max response (HaCat [1])?
A: -11.6%

Q: What about the outcome (NIH3T3) of the same compound?
A: inactive

Q: CC[C@@]1([C@@H]2O[C@@H]([C@H]3O[C@@](O)(CO)[C@H](C)C[C@H]3C)C[C@H]2C)CC[C@H]([C@]2(C)CC[C@]3(C[C@H](O)[C@@H](C)[C@@H]([C@@H](C)[C@@H](OC)[C@H](C)C(=O)O)O3)O2)O1 was tested. Which Potency (HEK293) did it give?
A: 0.144 µM (active)

Q: What does the source list for CCCCCCCCc1ccc(CCC(N)(CO)CO)cc1?
A: Potency (HEK293): 26.4 µM (active); Potency (HaCat [1]): 18.7 µM (active)

Q: Which Potency (HEK293) does the source give for Cn1cc(C2=C(c3c4n(c5ccccc35)CCC(CN)C4)C(=O)NC2=O)c2ccccc21 (stereo not given) here?
A: 13.2 µM (active)

Q: And the Potency (HaCat [1])?
A: 37.2 µM (active)

Q: What about the Potency (KB-3-1) of the same compound?
A: 6.62 µM (active)

Q: What about the Potency (NIH3T3) of the same compound?
A: 16.6 µM (active)

Q: With CCOC(=O)[C@H](CCc1ccccc1)N[C@@H](C)C(=O)N1[C@@H](C(=O)O)C[C@H]2CCC[C@@H]21 as the compound, how does the Potency (HEK293) read?
A: 18.7 µM (active)

Q: What about the Potency (HaCat [1]) of the same compound?
A: 37.2 µM (active)

Q: COC[C@H](NC(=O)c1cnc(C)s1)C(=O)N[C@@H](COC)C(=O)N[C@@H](Cc1ccccc1)C(=O)[C@@]1(C)CO1 was tested. Which Potency (HEK293) did it give?
A: 0.148 µM (active)

Q: And the Potency (HaCat [1])?
A: 0.662 µM (active)

Q: And the Potency (KB-3-1)?
A: 0.469 µM (active)

Q: What about the Potency (NIH3T3) of the same compound?
A: 0.833 µM (active)

Q: For O=C(Nc1cc2cc[nH]c2cn1)c1ccccc1, which Potency (CRL-7250) is on record?
A: 18.7 µM (active)

Q: And the Potency (NIH3T3)?
A: 13.2 µM (active)

Q: CCCNS(=O)(=O)Nc1ncnc(OCCOc2ncc(Br)cn2)c1-c1ccc(Br)cc1 was tested. Which max response (CRL-7250) did it give?
A: -8.99%

Q: And the outcome (HaCat [1])?
A: inactive

Q: What about the outcome (KB-3-1) of the same compound?
A: inactive

Q: And the max response (NIH3T3)?
A: -4.31%

Q: And the outcome (HACAT [2])?
A: inactive

Q: O=S(=O)(O)CCSSCCS(=O)(=O)O was tested. Which outcome (HEK293) did it give?
A: inactive

Q: What about the max response (HaCat [1]) of the same compound?
A: -4.2%

Q: And the max response (KB-3-1)?
A: 4.37%

Q: And the max response (NIH3T3)?
A: -4.2%

Q: What does the source list for Oc1cc(-c2nc(-c3ccccc3)[nH]c2-c2ccncc2)ccc1Cl?
A: max response (CRL-7250): -23.8%; max response (KB-3-1): -18.3%

Q: How did the Potency (HEK293) turn out when COc1ccc(Nc2cc(-c3cnc(N)nc3)nc(N3CCOCC3)n2)cn1 was run?
A: 1.87 µM (active)

Q: And the Potency (HaCat [1])?
A: 2.64 µM (active)

Q: And the Potency (KB-3-1)?
A: 2.96 µM (active)

Q: What about the Potency (NIH3T3) of the same compound?
A: 3.32 µM (active)
